Values joined by “and” are separate entries in the source; they are usually repeats but may differ in a detail not shown here. Equal entries are not always repeated. Active and inactive are the calls of the source. How the source made its calls: active means hit-call score of the fitted dose curve at least 0.9, where 1 is the maximum; inactive means score below 0.9.
read-out: Interleukin-8 (IL8), CXCL8 (gene 3576); experiment: BSK_hDFCGF_IL8: BioMAP Diversity Plus: hDFCGF Assay for Interleukin-8 (IL8) Biomarker Activity (AID 2283058); details: primary human foreskin fibroblasts; actives raise or lower the signal
Protocol: BSK_hDFCGF is a cell-based, multiplexed-readout assay that uses foreskin fibroblast, a human skin primary cell, with measurements taken at 24 hours after chemical dosing in a 96-well plate.BSK_hDFCGF_IL8 is an assay component measured in the BSK_hDFCGF assay. It measures IL-8 antibody related to regulation of gene expression using ELISA technology.Data from the assay component BSK_hDFCGF_IL8 was analyzed into 1 assay endpoint. This assay endpoint, BSK_hDFCGF_IL8, was analyzed with bidirectional fitting relative to DMSO as the negative control and baseline of activity. Using a type of binding reporter, gain or loss-of-signal activity can be used to understand changes in the signaling as they relate to the gene CXCL8. Furthermore, this assay endpoint can be referred to as a primary readout, because this assay has produced multiple assay endpoints where this one serves a signaling function. To generalize the intended target to other relatable targets, this assay endpoint is annotated to the cytokine intended target family, where the subfamily is interleukins.
The levels of cell surface (or secreted, indicated by the prefix "s") biomarker endpoints were measured by ELISA. Overt cytotoxicity to cells in confluent adherent cultures (all systems other than the BT system) was assessed by measuring total protein levels using sulforhodamine B (SRB) staining in parallel cultures at the time of biomarker measurements, indicated as SRB endpoints. For proliferation assays for adherent cell types, individual cell types are cultured at sub-confluence and relative cell numbers quantified by SRB staining at time points optimized for each system (48 h: 3C and CASM3C systems; 72 h: BT and HDF3CGF systems; 96 h: SAg system). SRB was performed by staining cells with 0.1% SRB after fixation with 10% TCA and reading wells at 560 nm.Viability and proliferation of PBMC (T cells) was quantified by Alamar Blue reduction for the SAg and BT systems. For PBMC viability (referred to as PBMC Cytotoxicity within the assay endpoint names), cells were plated (75,000/well in a 96-well plate) and then chemical samples added for 1 h before addition of activators, SEB and TSST-1 (20 ng/mL final concentration each). Cells were incubated for 90 h. Then, Alamar Blue (20 uL/well) (Invitrogen, Cat DAL1100) was added for 6 h, and the plates were read with a fluorescence microplate reader at 546/580 nm (excitation/emission). For PBMC proliferation, cells were plated and activated as above but incubated for only 16 h prior to addition of Alamar Blue. Plates were read after 6 h.

Row | Compound | outcome | AC50
1 | CS(=O)(=O)c1ccc(C2=C(c3ccccc3)C(=O)OC2)cc1 | inactive | 
2 | O=C1OC2(c3ccccc31)c1ccc(O)c(Br)c1Oc1c2ccc(O)c1Br | inactive | 
3 | O=C1OC[C@H](Cc2cccc(O)c2)[C@H]1Cc1cccc(O)c1 | inactive | 
4 | c1ccc(Oc2ccccc2)cc1 | inactive | 
5 | O=CN1CCOCC1 | inactive | 
6 | CCCCOC(=O)CCCCCCCC(=O)OCCCC | inactive | 
7 | CCCCCCCCCCCCCCCC(=O)OC/C=C(C)/C=C/C=C(C)/C=C/C1=C(C)CCCC1(C)C | inactive | 
8 | CSCCC=O | inactive | 
9 | COc1ccc(OC)c(N=Nc2c(O)ccc3ccccc23)c1 | inactive | 
10 | Oc1c(Cl)cc(Cl)c(Cl)c1Cc1c(O)c(Cl)cc(Cl)c1Cl |  | 3.96 µM (active)
11 | CC(=O)c1c(C)c([N+](=O)[O-])c(C(C)(C)C)c([N+](=O)[O-])c1C | inactive | 
12 | CC(C)(C)CC(C)(C)c1ccc(OCCOCC[N+](C)(C)Cc2ccccc2)cc1 |  | 5 µM (active)
13 | C=C(C)C(=O)OCCOCCOCCOCCOC(=O)C(=C)C | inactive | 
14 | CCCCCCC(CO)CCCC (stereo not given) |  | 37.9 µM (active) and 37.8 µM (active)
15 | COc1ccc(CCN2CCC(Nc3nc4ccccc4n3Cc3ccc(F)cc3)CC2)cc1 | inactive | 
16 | CCC(C)c1cc([N+](=O)[O-])cc([N+](=O)[O-])c1OC(=O)OC(C)C (stereo not given) |  | 13.4 µM (active)
17 | COc1cc(Cl)c(OC)cc1N | inactive | 
18 | CC1(C)C2=CCCC(C)(C)[C@]23CC[C@H]1C3 | inactive | 
19 | CN(c1nccc(=O)[nH]1)C1CCN(c2nc3ccccc3n2Cc2ccc(F)cc2)CC1 | inactive | 
20 | IC(I)I | inactive | 

Row | Compound | outcome | AC50
21 | C=C(C)C(=O)OCC(CC)(COC(=O)C(=C)C)COC(=O)C(=C)C | inactive | 
22 | c1ccc(CCc2ccccc2)cc1 | inactive | 
23 | CS(=O)(=O)OCCCCOS(C)(=O)=O | inactive | 
24 | C1=CC2C3C=CC(C3)C2C1 (stereo not given) | inactive | 
25 | O=C1c2ccccc2C(=O)c2c(O)ccc(O)c21 | inactive | 
26 | CC=Cc1ccc(OCC)c(O)c1 | inactive | 
27 | CC(C)(N=C=O)c1cccc(C(C)(C)N=C=O)c1 | inactive | 
28 | Cc1cc(CCC(=O)OCCOCCOCCOC(=O)CCc2cc(C)c(O)c(C(C)(C)C)c2)cc(C(C)(C)C)c1O | inactive | 
29 | C=CC(C)(O)CCC=C(C)C (stereo not given) | inactive | 
30 | CCCCCC(C=O)=Cc1ccccc1 | inactive | 
31 | O=C(Nc1ccc2c(O)c(N=Nc3ccc(N=Nc4ccc(S(=O)(=O)O)cc4)cc3)c(S(=O)(=O)O)cc2c1)c1ccccc1 | inactive | 
32 | CCOC(=O)C(C#N)=C(c1ccccc1)c1ccccc1 | inactive | 
33 | C=C(C)C(=O)OCCOCCOCCOC(=O)C(=C)C | inactive | 
34 | CC(=O)C1(C)CC2=C(CCCC2(C)C)CC1C (stereo not given) |  | 31.7 µM (active)
35 | CC1(C)CCC[C@]2(C)[C@H]3CCO[C@]3(C)CC[C@@H]12 |  | 37.9 µM (active) and 35.9 µM (active)
36 | CN(C)C(=O)Nc1ccc(Oc2ccc(Cl)cc2)cc1 | inactive | 
37 | CCCCN(CCCC)C(=O)N(CCCC)CCCC | inactive | 
38 | CCN(CC)C(=O)N(CC)CC | inactive | 
39 | CC(CN=Cc1ccccc1O)N=Cc1ccccc1O (stereo not given) | inactive | 
40 | c1ccc2cc(Nc3ccc(Nc4ccc5ccccc5c4)cc3)ccc2c1 | inactive | 

Source: PubChem BioAssay (EPA / NIEHS)
